# According to PubChem BioAssay:
# Calls of active or inactive are those of the source. Unless noted, no rule for the calls is given here.
# Columns and labels:
# [1] = compound effects on lung adenocarcinoma cell viability – A549, calcein-AM fluorescence, 48 h, basal, profiling panel (AID 1162); details: higher = more signal; also: test concentration not given here
# [2] = compound effects on differentiated 3T3-L1 adipocyte viability – cell-based, 3T3-L1 adipocytes, calcein-AM fluorescence, 48 h, basal, profiling panel (AID 1163); details: 3T3-L1 adipocytes viability, higher = more signal; also: test concentration not given here
# [3] = compound effects on hepatocellular carcinoma cell viability – HepG2, calcein-AM fluorescence, 48 h, basal, profiling panel (AID 1164); details: higher = more signal; also: test concentration not given here
# [4] = compound effects on multiple myeloma cell viability – MM1S, calcein-AM fluorescence, 48 h, basal, profiling panel (AID 1165); details: higher = more signal;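 also: viability of MM1S multiple myeloma cells under basal unstimulated conditions; test concentration not given here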
# [5] = calcein-AM signal in unstimulated myeloma cells – cell-based, calcein-AM fluorescence, 48 h, PK04 Diversity Set, profiling panel (AID 1166); details: RPMI8226 myeloma viability, higher = more signal;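 also: cells grown under basal conditions without added stimulus; test concentration not given here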
# [6] = JC-1 mitochondrial signal, unstimulated HepG2 cells – cell-based, JC-1 fluorescence, 24 h, 100 nL compound, profiling panel (AID 1167); details: HepG2 mitochondrial potential, higher = more signal; also: test concentration not given here
# [7] = JC-1 mitochondrial signal, unstimulated adipocytes – cell-based, JC-1 fluorescence, 3T3-L1 adipocytes, 24 h, 100 nL compound, profiling panel (AID 1168); details: JC-1 mitochondrial fluorescence, higher = more signal, called active from +8 up or from −8 down; also: test concentration not given here
# [8] = JC-1 mitochondrial signal, unstimulated myeloma cells – cell-based, JC-1 fluorescence, RPMI8226, 24 h, 100 nL compound, profiling panel (AID 1169); details: JC-1 mitochondrial potential fluorescence, higher = more signal; also: test concentration not given here
# [9] = JC-1 mitochondrial signal, unstimulated MM1S myeloma – cell-based, JC-1 fluorescence, 24 h, 100 nL compound, profiling panel (AID 1170); details: MM1S mitochondrial potential, higher = more signal; also: test concentration not given here
# [10] = resazurin metabolic signal in A549 cells – cell-based, resazurin fluorescence, 24 h, PK04 Diversity Set, profiling panel (AID 1171); details: A549 viability, higher = more signal, called active from +8 up or from −8 down; also: test concentration not given here
# [11] = resazurin metabolic signal in HepG2 cells – cell-based, resazurin fluorescence, 24 h, PK04 Diversity Set, profiling panel (AID 1172); details: HepG2 viability, higher = more signal; also: test concentration not given here
# [12] = budding yeast growth changes without added modifier – OD600, strain BY4716, 24 h, basal condition, primary screen (AID 1173); details: S. cerevisiae BY4716 growth, OD600, 24 h; higher = more signal, called active from +8 up or from −8 down
# [13] = viability profiling in MM1S myeloma cells – cell-based, resazurin fluorescence, basal, 24 h, PK04 Diversity Set, profiling panel (AID 1174); details: higher = more signal, called active from +8 up or from −8 down; also: test concentration not given here
# [14] = molecular target: Dihydroorotate dehydrogenase (quinone), mitochondrial (Plasmodium falciparum (isolate 3D7)) (UniProt Q08210); assay: inhibition of P. falciparum DHODH – biochemical, C-terminal His tag, absorbance 600 nm, primary screen (AID 1175); details: PfDHODH enzyme, DCIP absorbance 600 nm; higher = more signal, called active from +8 up or from −8 down;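 also: recombinant parasite enzyme with a five histidine tag at its C terminus; test concentration not given here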
# [15] = inhibition of PAO1 biofilm formation – strain PAO1, LB-PBS medium, absorbance 600 nm, primary screen (AID 1176); also: test concentration not given here; details: P. aeruginosa PAO1 growth/biofilm, A600, 12 h; higher = more signal
# [16] = growth modulation of vineyard yeast isolate – strain RM11-1a, OD600, basal, 24 h, primary screen (AID 1177);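 also: cultures grown under basal conditions with no added stressor; test concentration not given here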; details: S. cerevisiae RM11-1a growth, OD600, 24 h; higher = more signal, called active from +8 up or from −8 down
# [17] = growth of efflux-deficient E. coli DRC39 – strain DRC39, OD650, 24 h, E. coli filamentation inducers, primary screen (AID 1178);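 also: growth measured as culture turbidity by optical density at 650 nm; test concentration not given here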; details: E. coli DRC39 acrAB, higher = more signal, called active from +8 up or from −8 down
# [18] = growth of efflux-deficient E. coli DRC39 – strain DRC39, OD650, 48 h, E. coli filamentation inducers, primary screen (AID 1179);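 also: screen aims at cell division blockers that make cells filament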; details: E. coli DRC39 delta-acrAB growth, higher = more signal, called active from +8 up or from −8 down
# [19] = viability profiling in RPMI8226 myeloma cells – cell-based, resazurin fluorescence, basal, 24 h, PK04 Diversity Set, profiling panel (AID 1180); details: higher = more signal;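 also: RPMI8826 multiple myeloma cell line at 5000 cells per well; test concentration not given here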
# [20] = molecular target: E3 ubiquitin-protein ligase XIAP (Homo sapiens) (UniProt P98170); assay: small molecules binding XIAP protein – biophysical, small-molecule microarray, fluorescence 635 nm, primary screen (AID 1181); details: higher = more signal;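 also: score merges 667 nm emission and signal to noise over triplicate slides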
# E3 ubiquitin-protein ligase XIAP (Homo sapiens), sequence (P98170 whole entry, looked up): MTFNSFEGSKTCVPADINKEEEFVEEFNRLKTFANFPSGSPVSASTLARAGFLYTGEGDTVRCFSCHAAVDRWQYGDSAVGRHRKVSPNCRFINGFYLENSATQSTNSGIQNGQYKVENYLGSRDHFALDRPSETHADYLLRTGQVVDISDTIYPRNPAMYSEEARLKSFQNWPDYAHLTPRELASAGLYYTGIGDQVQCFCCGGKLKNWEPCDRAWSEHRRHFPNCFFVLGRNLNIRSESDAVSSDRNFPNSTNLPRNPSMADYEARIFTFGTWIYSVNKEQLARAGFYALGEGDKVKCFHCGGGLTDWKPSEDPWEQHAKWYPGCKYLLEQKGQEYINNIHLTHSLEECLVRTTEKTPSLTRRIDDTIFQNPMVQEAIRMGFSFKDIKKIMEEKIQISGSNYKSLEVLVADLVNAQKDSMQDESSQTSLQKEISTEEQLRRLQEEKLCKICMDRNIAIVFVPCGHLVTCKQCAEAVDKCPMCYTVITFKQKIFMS
# Dihydroorotate dehydrogenase (quinone), mitochondrial (Plasmodium falciparum (isolate 3D7)), sequence (Q08210 whole entry, looked up): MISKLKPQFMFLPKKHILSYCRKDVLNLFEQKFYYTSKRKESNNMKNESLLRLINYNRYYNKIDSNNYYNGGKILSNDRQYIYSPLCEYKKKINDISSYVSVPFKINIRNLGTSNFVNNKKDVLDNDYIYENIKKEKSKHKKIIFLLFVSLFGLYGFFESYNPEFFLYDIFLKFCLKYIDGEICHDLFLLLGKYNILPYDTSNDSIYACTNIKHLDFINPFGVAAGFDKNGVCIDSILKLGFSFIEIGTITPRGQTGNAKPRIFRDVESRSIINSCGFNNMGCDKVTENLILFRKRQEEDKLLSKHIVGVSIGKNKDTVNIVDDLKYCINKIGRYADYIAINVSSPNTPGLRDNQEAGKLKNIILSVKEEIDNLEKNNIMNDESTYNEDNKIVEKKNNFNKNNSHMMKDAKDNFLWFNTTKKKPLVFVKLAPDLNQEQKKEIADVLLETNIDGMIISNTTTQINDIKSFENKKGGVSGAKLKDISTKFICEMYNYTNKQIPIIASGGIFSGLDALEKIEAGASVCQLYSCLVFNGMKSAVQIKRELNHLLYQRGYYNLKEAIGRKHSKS
Compound,z-score [1],z-score [2],z-score [3],z-score [4],z-score [5],z-score [6],z-score [7],z-score [8],z-score [9],z-score [10],z-score [11],z-score [12],z-score [13],composite z-score [14],z-score [15],z-score [16],z-score [17],z-score [18],z-score [19],composite z-score [20]
O=C1[C@H]2[C@H]3[C@H](O)[C@H](O)CC(=NOCc4ccccc4)[C@@H]3CC[C@H]2C(=O)N1c1cccc(Oc2ccccc2)c1,0.794,-0.746,-0.505,0.213,0.3,-0.231,-0.145 (inactive),0.542,-1.68,-0.227 (inactive),0.363,0.204 (inactive),-0.857 (inactive),-0.0818 (inactive),0.741 (inactive),0.056 (inactive),0.796 (inactive),1.4 (inactive),0.173,-0.15
CSCC[C@@H]1NC(=O)CC=C[C@@H](C)COC(=O)[C@H](C)COC1=O,0.137,0.641,0.929,0.434,0.798,1.16,0.766 (inactive),0.0761,0.975,-0.365 (inactive),0.376,-1.59 (inactive),0.745 (inactive),-0.766 (inactive),0.483 (inactive),-2.43 (inactive),1.17 (inactive),-0.216 (inactive),-0.135,0.418
CC1(C)O[C@H]2OC([C@H](O)CON3C(=O)c4ccccc4C3=O)[C@H](O)[C@H]2O1 (stereo not given in full),0.23,0.0217,0.0029,-0.963,-0.486,-0.249,-0.143 (inactive),-0.484,0.658,0.368 (inactive),0.109,0.457 (inactive),-0.409 (inactive),-0.559 (inactive),-0.151 (inactive),-0.854 (inactive),0.345 (inactive),0.209 (inactive),0.0738,-0.261
CCN1C(=O)[C@H]2[C@H]3[C@H](O)[C@H](O)CC(=NO[C@@H]4O[C@H](CO)[C@@H](O)[C@H](O)[C@H]4O)[C@H]3CC[C@H]2C1=O,0.212,-0.158,0.298,-0.0327,-0.982,-0.68,-1.21 (inactive),0.0397,0.652,0.14 (inactive),-0.171,-0.305 (inactive),0.298 (inactive),-0.707 (inactive),0.519 (inactive),-0.782 (inactive),-0.18 (inactive),-0.446 (inactive),0.064,-0.11
O=C1[C@H]2[C@H]3[C@H](O)[C@H](O)CC(=NO[C@@H]4O[C@H](CO)[C@@H](O)[C@H](O)[C@H]4O)[C@@H]3CC[C@H]2C(=O)N1c1cccc(Oc2ccccc2)c1,0.161,-0.45,-0.593,0.365,-0.815,-0.655,-0.349 (inactive),-0.277,-0.229,0.39 (inactive),0.647,0.0857 (inactive),-0.602 (inactive),-0.111 (inactive),-0.343 (inactive),0.0867 (inactive),-0.492 (inactive),-0.961 (inactive),0.279,-0.124
CCOC(=O)NN=C1C[C@@H](O)[C@@H](O)[C@@H]2[C@@H]3C(=O)N(c4ccc(F)cc4F)C(=O)[C@@H]3CC[C@H]12,-0.999,1.01,-0.925,0.593,-0.895,1.11,-0.734 (inactive),0.14,-0.354,0.745 (inactive),0.99,-0.468 (inactive),1.44 (inactive),-2.51 (inactive),0.614 (inactive),-0.738 (inactive),0.284 (inactive),0.498 (inactive),0.241,-0.176
CCN1C(=O)[C@H]2[C@H]3[C@H](O)[C@H](O)CC(=NNC(=O)OCc4ccccc4)[C@H]3CC[C@H]2C1=O,-0.365,0.888,-0.0764,-1.59,0.507,-0.559,-0.978 (inactive),0.083,0.409,-0.218 (inactive),-0.0019,-0.277 (inactive),-0.193 (inactive),-0.052 (inactive),0.814 (inactive),-0.727 (inactive),-0.47 (inactive),-1.79 (inactive),-0.163,-0.102
CC(CCC(=O)OC[C@H]1O[C@H](C#Cc2ccccc2)C=C[C@@H]1Oc1ccc(C)cc1)=NOC(C)CN1CCCc2nc(C)c(C)cc21 (stereo not given in full),-0.177,-0.271,0.267,-2.18,-1.39,0.542,-2.38 (inactive),-0.7,-0.74,-0.719 (inactive),-0.374,-0.525 (inactive),-0.541 (inactive),0.589 (inactive),0.335 (inactive),0.797 (inactive),0.879 (inactive),-0.41 (inactive),-0.0206,0.257
CC(=O)OC[C@H]1O[C@@H](ON=C(C)C)[C@H](OC(C)=O)[C@@H](OC(C)=O)[C@@H]1OC(C)=O,-0.132,0.0138,-0.179,-0.0646,-0.43,-0.0132,-0.763 (inactive),0.93,0.35,-0.0264 (inactive),0.199,0.515 (inactive),-0.0437 (inactive),-0.696 (inactive),0.569 (inactive),0.0958 (inactive),-0.308 (inactive),-2.31 (inactive),-0.0678,0.0478
